# Screening results (PubChem)
# NPC1 promoter act: activates the NPC1 promoter | Huh7 NPC1 promoter luciferase reporter, 24 h | Potency, µM (top dose mostly 9.22 µM), usual class: activators | actives 2.4% (n = 320,000) | AID 485313; also: nearly all actives have a fitted effect of over 60% in size
#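 Luminescence from an NPC1 promoter-driven luciferase reporter in stably transfected Huh7 cells was measured after 24 h compound treatment at 37 °C, followed by 10 min ambient incubation with luciferase detection reagent.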
# SMN2 splice enh: increases expression of the SMN2 splice variant | AID 1458 | actives 2.8% (n = 210,000) | Potency, µM (top dose mostly 46.1 µM), hits mostly activators | HEK293 SMN2-luciferase splicing reporter, luminescence, 30-36 h; also: nearly all actives have a fitted effect of over 55% in size
#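 HEK293 cells carry an SMN2 minigene-luciferase reporter in which exon 7 inclusion puts luciferase in frame. Cells were seeded at 2000 cells/well, attached for 10-12 hours, then exposed to compounds for 30-36 hours at 37C before ONE-Glo luminescence.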
# ELG1 genotoxic: genotoxicity induction in ELG1-luciferase HEK293T cells | HEK293T ELG1-luciferase reporter, luminescence, 16 h | Potency, µM (top dose mostly 46 µM), usual class: activators | actives 1.3% (n = 330,000) | AID 504466; also: nearly all actives have a fitted effect of over 60% in size
#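 Cells (2,000/well) expressing the ELG1-luciferase fusion are dosed by pin tool and kept 16 hr at 37 °C, 5% CO2. Signal comes from ONE-Glo luciferase reagent after 30 min at room temperature.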
# FLuc counter: firefly luciferase modulation, counter-screen for miR-21 project; purified FLuc, Km substrates, luminescence inhibition; Potency, µM (doses to about 57.5 µM), usual class: inhibitors; actives 6.9% (n = 360,000); also: nearly all actives have a fitted effect of over 55% in size
# Target sequence (P08659 whole entry, looked up): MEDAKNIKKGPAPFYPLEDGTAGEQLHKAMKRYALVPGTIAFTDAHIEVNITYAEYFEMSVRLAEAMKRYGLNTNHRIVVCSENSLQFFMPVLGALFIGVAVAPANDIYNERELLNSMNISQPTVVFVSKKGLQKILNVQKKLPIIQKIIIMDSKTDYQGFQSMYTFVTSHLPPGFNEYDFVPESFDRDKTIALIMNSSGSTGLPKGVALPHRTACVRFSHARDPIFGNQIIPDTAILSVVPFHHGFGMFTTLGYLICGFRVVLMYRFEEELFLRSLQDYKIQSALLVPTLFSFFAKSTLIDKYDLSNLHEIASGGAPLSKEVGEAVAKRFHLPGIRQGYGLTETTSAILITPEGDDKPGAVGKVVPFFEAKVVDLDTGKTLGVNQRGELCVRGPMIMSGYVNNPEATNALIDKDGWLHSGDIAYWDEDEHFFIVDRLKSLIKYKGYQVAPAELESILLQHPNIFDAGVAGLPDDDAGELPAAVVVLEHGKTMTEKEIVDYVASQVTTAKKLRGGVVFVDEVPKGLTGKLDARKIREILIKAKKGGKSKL
#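 Purified P. pyralis luciferase, 10 nM final, with Km-level 10 uM D-luciferin and 10 uM ATP in 50 mM Tris acetate pH 7.5, 10 mM Mg acetate, 0.01% Tween-20, 0.05% BSA; 6-point qHTS titration about 60 µM downward; luminescence read.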
# Rab9 promoter act: activates the Rab9 promoter; Huh7 Rab9 promoter-luciferase reporter, luminescence, 24 h; Potency, µM (doses to about 9.22 µM), actives largely listed as activators; actives 2.8% (n = 320,000); AID 485297; also: nearly all actives have a fitted effect of over 60% in size
#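 Huh7 cells stably carrying Rab9 promoter–luciferase reporter, plated 1500 cells/well, compound added after 2 h and incubated 24 h at 37 °C; luciferase luminescence then read after 10 min with detection reagent.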
# KinaseGlo FLuc: Kinase-Glo luciferase inhibition (counter-screen). AID 1379. Kinase-Glo luciferase, ATP luminescence, 8 min. actives 0.28% (n = 200,000). Potency, µM (highest dose often 38.3 µM), actives largely listed as inhibitors. Q27757; also: nearly all actives have a fitted effect of over 60% in size
#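 Kinase-Glo luciferase light output from ATP and luciferin was measured with 10 uM ATP, within the enzyme's linear range. Buffer: 50 mM imidazole pH 7.2, 50 mM KCl, 7 mM MgCl2, 0.01% Tween 20, 0.05% BSA; luminescence read after 8 min at ambient temperature.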
# A number is an active result; i = inactive; ? = inconclusive; nt = not tested or not shown; [ ] = another dose, or the depositor's remark. Rows were chosen to be rich in hits. Some 7.4% of all compounds tested hit in one or more screens of this group. Calls follow the shape of the dose curve; as a rule, active = well fitted curve in the direction sought with a large enough effect; inconclusive = small, poorly fitted or top-dose-only effect, or another doubt; inactive = no such curve, though single readings can be large; an effect the other way counts as inactive or inconclusive.
SMILES,NPC1 promoter act,SMN2 splice enh,ELG1 genotoxic,FLuc counter,Rab9 promoter act,KinaseGlo FLuc
CC(C)Oc1ccc(C2CC(=O)N(c3cccc(/C=C/C(=O)O)c3)C2=O)cc1 (stereo unspecified),i,nt,i,24µM,i,nt
CCOCCCN(Cc1ccco1)C(=O)c1cc2c(s1)-c1c(C)cccc1OC2,nt,i,nt,i,nt,nt
CCc1ccc(/C=N/NC(=O)c2c[nH]c3ccccc23)s1,2µM,6.3µM,?,6µM,1.3µM,i
COc1ccc(NC(=O)N2CCc3nc(-c4ccc(OC)cc4C)c4c(c3C2)CO[C@@H](c2ccccc2)C4)cc1,nt,i[9.22 µM],nt,nt,nt,i[7.66 µM]
COc1ccc2nc3sc(C(=O)NCCN4CCc5ccccc5C4)cc3cc2c1,i,i,i,?,i,i
COc1ccccc1N1CCN(C[C@@H](C(=O)NC(C)(C)C)c2ccccc2)CC1,nt,nt,nt,nt,nt,i
CCc1c(C)sc2c1CCN(Cc1ccc(F)cc1)C2c1ccccc1 (stereo unspecified),nt,nt,nt,i,nt,nt
CCCn1nc(C(=O)Nc2ccc(S(=O)(=O)Nc3nccs3)cc2)c2ccccc2c1=O,i,7.9µM,i,i,i,i
COC(=O)[C@@]1(Cc2ccc(F)cc2)[C@H]2c3cc(C(=O)N4CCCC4)n(Cc4cccc5ccccc45)c3C[C@H]2CN1C(=O)c1ccccc1,nt,i,nt,nt,nt,i
CCN(CC)c1ccc(C=Nc2ccc(C)cc2)c(O)c1,i,i,i,11µM,i,i
Cc1ccc(CNC(=O)c2c3c(nc4ccccc24)C(=O)N(C2CCCCC2)C3)cc1,nt,nt,nt,i,nt,nt
Cc1ccc(-c2nc3ccccc3[nH]2)cn1,?,nt,?,15µM,?,nt
O=C1Cc2ccccc2C(=O)N1OCc1ccc(Cl)cc1Cl,i,i,i,24µM,i,i
c1ccc(Oc2ccc3ccccc3n2)cc1,i,i,?,17µM,i,i
Cc1cccc2c1-c1sc(C(=O)N(C)c3cccc(Cl)c3)cc1CO2,nt,i,nt,i,nt,nt
c1ccc(C2=Nn3c(nnc3-c3cc(-c4ccccc4)n[nH]3)SC2)cc1,i,?,?,nt,i,i
CCc1ccc(NC(=O)Nc2cnccn2)cc1,?,nt,?,10.7µM,3.55µM,nt
Cc1ccc(C(=O)CC(=O)c2ccc(C)cc2O)cc1,?,nt,i,17µM,?,nt
O=C(/C=C/c1cccc(Cl)c1)c1nc2ccccc2[nH]1,i,i,i,2.69µM,i,i
O=C(NCCC1=CCCCC1)c1cc2ccccc2oc1=O,i,nt,?,4.8µM,i,nt
COc1cccc(C(=O)Nc2nc3ccccc3s2)c1,3.5µM,nt,4.1µM,2.1µM,2µM,nt
COc1ccccc1OCCNC(=O)c1ccc(Br)cc1,?,nt,?,23.9µM,i[1.84 µM],nt
COc1ccccc1C(=O)NC1(C(F)(F)F)C(=O)NC(C)=C1C#N (stereo unspecified),nt,i,nt,i,nt,nt
COc1ccc(/C=C/C(=O)C2C(=O)C=C(C)OC2=O)cc1O (stereo unspecified),?,i,?,6µM,i,?
COc1ccc(C(CNC(=O)c2oc3ccc(C)cc3c2C)N2CCOCC2)cc1 (stereo unspecified),nt,nt,nt,i,nt,nt
SMILES,NPC1 promoter act,SMN2 splice enh,ELG1 genotoxic,FLuc counter,Rab9 promoter act,KinaseGlo FLuc
COc1ccc2nccc(SCC(=O)O)c2c1,nt,i[9.22 µM],nt,nt,nt,i[7.66 µM]
O=C(OCc1ccccc1F)c1ccc(-c2nnn(Cc3ccccc3)n2)cc1,nt,i,nt,i,nt,nt
CC(C)(C)c1ccc(-c2ncccc2O)cc1,i,nt,i,13.5µM,i,i
O=C(Nc1cccc([N+](=O)[O-])c1)NC1CCCCCCC1,2.8µM,nt,i,12µM,2.5µM,nt
Cc1cccc(NC(=O)c2ccc(N(Cc3ccccc3)S(C)(=O)=O)cc2)c1,nt,i,nt,i,nt,nt
Cc1cccc(-n2c(C)cc(C(=O)NC3CCCCC3)c2C)c1,?,?,?,21µM,3.5µM,i
CCOC(=O)c1cc(S(=O)(=O)N2CCN(c3ccccc3OC)CC2)[nH]n1,nt,nt,nt,i,nt,nt
O=C(Nc1nc2c(s1)CCCC2)C1COc2ccccc2O1 (stereo unspecified),0.56µM,0.5µM,0.58µM,0.76µM,0.32µM,i
Cc1ccn2cc(C34CC5CC(CC(C5)C3)C4)nc2c1,i,i,i,6.7µM,i,i
CC(=Nc1ccccc1O)c1sc2ccccc2c1O,i,nt,?,9.5µM,?,nt
COc1ccc(NC(=O)c2cccc(C(=O)Nc3ccc(OC)cc3)n2)cc1,i,i,i,5.4µM,i,i
CS(=O)(=O)c1ccccc1C(=O)Nc1ccc(-c2nc3ccccc3o2)cc1,?,nt,i,24µM,?,nt
CCc1ccc(NC(=O)C2=CC=CN3CCS(=O)(=O)N=C23)cc1,i,nt,i,15µM,i,nt
CNC(=O)c1ccc(Nc2nnc(C)c3ccccc23)cc1,i,i,i,i,i,i
O=C(Nc1nc(-c2ccccc2)cs1)C1CCCCN1S(=O)(=O)c1ccccc1 (stereo unspecified),i,i,i,i,i,i
O=c1[nH]c(-c2ccccc2)nnc1-c1ccccc1,?,nt,?,17µM,?,nt
CC1CCN(c2nnc(-c3cccs3)c3ccccc23)CC1,i,i,i,9.5µM,i,i
Cc1ccccc1Cn1nnc(-c2ccc3c(c2)OCO3)n1,i,4µM,i,15µM,?,i
CCC(=O)Nc1ccc(N2CCCCC2)cc1,i,i,i,?,i,i
CCOC(=O)c1cccc(-n2nnc3c(sc4nc(C)c(Br)c(C)c43)c2=O)c1,nt,i,nt,i,nt,nt
CC1CCN(C(=O)c2c(NC(=O)c3ccccc3F)sc3c2CCC(C(C)(C)C)C3)CC1 (stereo unspecified),nt,i,nt,i,nt,nt
N/C(=N\OC(=O)c1cccs1)c1ccc(Cl)cc1,i,nt,?,4.8µM,?,nt
CC(=O)c1ccc(N2C(=O)N(Cc3cccc(C(F)(F)F)c3)c3ccccc3S2(=O)=O)cc1,nt,nt,nt,i,nt,nt
Cc1ccc(Sc2ncccc2C(=O)NCc2cc([N+](=O)[O-])ccc2O)c(C)c1,3.98µM,nt,?,8.49µM,3.98µM,nt
Cn1c(CS/C(N)=N/N=C/c2ccccc2)c(Br)c(=O)n1-c1ccccc1,i,i,i,15.1µM,i,i
COc1ccc(CSc2nc3ncccc3[nH]2)cc1,nt,nt,nt,19µM,nt,nt
O=C(Nc1ccc2c(c1)OCO2)c1c(F)c(F)c(F)c(F)c1F,i,i,i,i[2.3 µM],i,i
CCN(CC)CCCCn1c(-c2ccccc2)nc2c(NCCOC)nc(C)nc21,nt,i,nt,nt,nt,i
